# Laboratory results reported in PubChem BioAssay (Tox21).
# A number with no mark means an inactive call. Calls of active or inactive are those of the source. The call rests on the fitted dose curve; in most records, active means well fitted activation curve with a large enough effect in the repeat runs; inconclusive means weak or mixed curves; inactive means flat fitted curve, though single readings scatter.
# Molecular target: KiSS-1 receptor (Homo sapiens) (UniProt Q969F8)
# Assay: Human kisspeptin (KISS1R) small molecule agonists, calcium flux assay in KISS1R-HEK293 cells (AID 1920064)
# Settings: KISS1R-HEK293, calcium flux fluorescence, agonist; series mostly up to 76.8 µM; activation: at the top concentration
# From the text: National Center for Advancing Translational Sciences [NCATS]
# Division of Preclinical Innovation [DPI]
# U.S. Environmental Protection Agency [EPA]
# National Institutes of Environmental Health Sciences [NIEHS]
# National Toxicology Program [NTP]
# U.S. Food and Drug Administration [FDA]
# Kisspeptin and its receptor KISS1R play key roles in mammalian reproduction due to their involvement in the onset of puberty and control of the hypothalamic-pituitary-gonadal axis such as regulates GnRH release from the hypothalamus. The kisspeptin/KISS1R system also plays a direct role in peripheral organs (including the ovary, testis, uterus, and placenta) and is implicated in reproductive diseases such as miscarriage and polycystic ovary syndrome (PCOS). Abnormal KISS1R activity is associated with abnormal puberty, infertility, endometriosis, and hormone-dependent tumors. The KISS1 receptor (KISS1R, also called GPR54), a G-protein-coupled receptor (GPCR), acts (through phospholipase C) to increase intracellular inositol trisphosphate and then release intracellular calcium stores. Cell-based KISS1R-HEK293 assay is using HEK293 cells that have been genetically engineered to express the human KISS1R, which activity can be measured by calcium signaling. A compound/drug can activate (agonist) KISS1R that can be monitored by levels of intracellular calcium.
# KISS1R-HEK293 cells developed by Codex Corp contain human KISS1R gene, which was stably integrated into HEK 293 cells. The compound activation can be detected by fluorescence intensity via calcium flux assay. This cell line has been used to screen the Tox21 10K compound library to identify agonists of KISS1R.
# KISS1R-Hek293 cells were dispensed at 1500 cells/4uL/well in 1536-well black wall/clear bottom plates using a multidrop dispenser. After the assay plates were incubated at a 37 C/5% CO2 incubator for 18 hours, 4 microL of Calcium Dye Solution was added to each well. The plates were incubated at 37 C for 1 hour. And then 23 nL of compounds dissolved in DMSO, positive controls, or DMSO only was transferred to the assay plate by a pin tool station. The fluorescence intensity in the plates was measured using FDSS 7000EX kinetic plate reader with a filter set of Ex/Em=480/540 for 3 min at 1 sec intervals. Each test compound was measured at 15 concentrations and in triplicates.
# On the % scale 0 is the no-effect control and ±100 the full control effect.
# Chain of KiSS-1 receptor (Homo sapiens) (Q969F8 whole entry, looked up): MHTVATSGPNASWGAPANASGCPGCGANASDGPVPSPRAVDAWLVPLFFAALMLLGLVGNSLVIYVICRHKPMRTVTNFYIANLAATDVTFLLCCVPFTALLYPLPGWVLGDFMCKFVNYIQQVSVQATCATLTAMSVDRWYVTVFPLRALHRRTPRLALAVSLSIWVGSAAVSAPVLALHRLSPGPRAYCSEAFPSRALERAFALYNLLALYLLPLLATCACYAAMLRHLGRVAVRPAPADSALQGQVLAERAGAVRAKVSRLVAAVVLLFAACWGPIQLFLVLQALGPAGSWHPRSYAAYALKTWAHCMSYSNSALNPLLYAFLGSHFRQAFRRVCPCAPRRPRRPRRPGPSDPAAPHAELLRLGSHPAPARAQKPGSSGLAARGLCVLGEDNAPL
Structure (SMILES),activation,Potency
O=S(=O)(NS(=O)(=O)C(F)(F)F)C(F)(F)F,3.47%,
CCC(C)(C)C(=O)OC1=C(c2ccc(Cl)cc2Cl)C(=O)OC12CCCCC2,0.967%,
CN1C[C@H](CNC(=O)OCc2ccccc2)C[C@@H]2c3cccc4c3c(cn4C)C[C@H]21,0.949% [at 35.3 µM],
O.O.O.O.O.O.O=S(=O)([O-])[O-].[Ni+2],21.3% [at 35.3 µM],
CC(Oc1cccc(Cl)c1)C(=O)O (stereo not given),-0.763%,
CC(C)[C@H](C(=O)O[C@H](C#N)c1cccc(Oc2ccccc2)c1)c1ccc(Cl)cc1,-1.88%,
COP(=S)(OC)Oc1cc(Cl)c(Br)cc1Cl,-1.64%,
C=CC(C)(CCC=C(C)C)OC(=O)c1ccccc1N (stereo not given),-0.248%,
C=CCOC(=O)c1ccccc1N,0.153%,
CC1(c2ccc(Oc3ccccc3)cc2)OC(=O)N(Nc2ccccc2)C1=O (stereo not given),-0.608%,
ClCCCCCCCl,-0.693%,
O=C1CCCCC1Cl (stereo not given),-3.19%,
Nc1cc(Cl)ccc1O,1.23%,
O=C(Nc1ccccc1)N(Cc1ccc(Cl)cc1)C1CCCC1,1.69%,
C=COC(C)=O,0.85%,
Cc1ccccc1OP(=O)(Oc1ccccc1C)Oc1ccccc1C,0.973%,
CC(C)(C)c1ccc(CSc2cnn(C(C)(C)C)c(=O)c2Cl)cc1,-1.24%,
O=[N+]([O-])c1cccc2cccnc12,2.71%,
C=CC(=O)NCNC(=O)C=C,3.61%,
CC(C)N(Cc1ccccc1)C(=O)C(C)(C)C,2.56%,

Structure (SMILES),activation,Potency
O=C(N[C@H]1CN2CCC1CC2)c1cc2ccoc2cn1,1.2%,
CCOP(=S)(S)OCC,3.66%,
O=[N+]([O-])c1c2ccccc2cc2ccccc12,1.15%,
CCOc1cc(Oc2ccc(C(F)(F)F)cc2Cl)ccc1[N+](=O)[O-],,inactive
SCc1ccco1,-1.23%,
CCCCCCCC(=O)Cl,0.952%,
CCCCCCBr,3.02%,
CCC[N+](CCC)(CCC)CCC,-2.62%,
ClC(Cl)Br,-1.56%,
c1cc(OCC2CO2)ccc1Cc1ccc(OCC2CO2)cc1 (stereo not given),,inactive
CCC1(CC)C(=O)NC(=O)NC1=O,-0.869% [at 35.3 µM],
C=CC(=O)OCC(COC(=O)C=C)(COC(=O)C=C)COC(=O)C=C,4.09%,
CCCCOP(=O)(O)OCCCC,-1.09%,
Cc1ncc(C[n+]2csc(CCO)c2C)c(N)n1,0.943%,
CCOP(=S)(Oc1cnc(C(C)(C)C)nc1)OC(C)C (stereo not given),0.416%,
Cc1ncsc1CCCl,-0.533% [at 35.3 µM],
CCOP(=S)(OCC)Oc1cc(-c2ccccc2)on1,0.187%,
CC(C)CC(C)N (stereo not given),-2.31%,
CC(C)(C)c1cc([N+](=O)[O-])cc(C(C)(C)C)c1O,9.08%,
CC(C)(C)C(O)/C(=C\c1ccc(Cl)cc1Cl)n1cncn1 (stereo not given),5.37%,
